The text below walks through data of PubChem BioAssay (Tox21).

SMILES strings stand for the structures. “And” between values parts separate entries of the source, which are not always exact repeats. Equal values may be shown once. Records with an inconclusive call do not appear. Entries that show only a call come without a potency. The source made the active and inactive calls. Unless noted, calls come from the whole dose curve; as a rule, active = well fitted curve in the direction sought with a large enough effect in the repeat runs; inconclusive = weak or mixed curves; inactive = no such curve, though single readings can be large; an effect the other way counts as inactive or inconclusive.

The target in one test is Estrogen receptor (Homo sapiens) (UniProt P03372). As to the kind of experiment: qHTS assay to identify small molecule antagonists of the estrogen receptor alpha (ER-alpha) signaling pathway using the BG1 cell line in the presence of 0.1 nM 17-beta-estradiol (AID 1259244). Note: nearly all actives have a fitted effect of over 50% in size. Note: potency is the fitted concentration of half-maximal effect. The settings on record: VM7Luc4E2 (BG1) ERE-luciferase, antagonist mode, 0.1 nM E2, 22 h; series mostly up to 92.4 µM. In outline: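 Cells: VM7Luc4E2, endogenous ER-alpha, 4x ERE-luc stable. Pre-culture 5 d, phenol red-free, charcoal-stripped FBS. Plated 24 h, compound + E2 0.1 nM final, 22 h 37C/5% CO2. Readout ONE-Glo luminescence.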
Sequence of Estrogen receptor (Homo sapiens) (P03372 whole entry, looked up): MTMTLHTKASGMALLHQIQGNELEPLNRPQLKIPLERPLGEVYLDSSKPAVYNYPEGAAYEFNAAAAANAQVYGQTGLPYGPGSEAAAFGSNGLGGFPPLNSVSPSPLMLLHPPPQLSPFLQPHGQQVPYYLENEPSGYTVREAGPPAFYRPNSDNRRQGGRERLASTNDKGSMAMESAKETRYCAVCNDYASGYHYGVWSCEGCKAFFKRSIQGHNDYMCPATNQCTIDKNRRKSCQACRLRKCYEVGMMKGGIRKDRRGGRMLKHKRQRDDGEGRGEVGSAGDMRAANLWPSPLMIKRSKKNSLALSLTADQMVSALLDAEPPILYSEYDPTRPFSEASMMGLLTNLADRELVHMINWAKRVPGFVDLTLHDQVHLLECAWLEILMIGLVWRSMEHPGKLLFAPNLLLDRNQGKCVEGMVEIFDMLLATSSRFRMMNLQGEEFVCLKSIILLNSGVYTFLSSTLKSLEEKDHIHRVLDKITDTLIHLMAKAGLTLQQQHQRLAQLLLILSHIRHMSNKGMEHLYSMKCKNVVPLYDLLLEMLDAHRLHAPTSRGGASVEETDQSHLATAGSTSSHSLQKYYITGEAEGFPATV
For `N[C@@H](Cc1c[nH]c2ccc(O)cc12)C(=O)O`, the Potency entry is “inactive”.

With `COC(=O)C1CCC(C(=O)OC)CC1` (stereo not given), the Potency entry was “inactive”.

Regarding `CCCCCCCCCCCCCCCCCC(=O)OCC(O)CO` (stereo not given), the Potency entry is “inactive”.

As for `C/C=C/c1ccc(O)c(OC)c1`, the Potency entry was “inactive”.

For the molecule `COC(=O)c1ccc(C=O)cc1`, the Potency entry is “inactive”.

On to `CCCCOC(=O)CCCCCCCCC(=O)OCCCC`, for which the Potency entry was “inactive”.

For the molecule `O=C(O)CN(CC(=O)O)CC(=O)O`, the Potency entry is “inactive”.

Take `CCN1CCCC1=O`: the Potency result was “inactive”.

In the case of `O=C(O)CCCCC1CCSS1` (stereo not given), the Potency entry is “inactive”.

`COC1=CC(=O)C[C@@H](C)[C@]12Oc1c(Cl)c(OC)cc(OC)c1C2=O`: the Potency result is “inactive”.

For the molecule `NC(N)=NC(N)=NCCc1ccccc1`, the Potency is 7.65 µM (active) and 5.45 µM (active) and 7.5 µM (active).

Turning to `COC(=O)c1ccc(O)cc1`, the Potency entry was “inactive”.

For the molecule `Oc1cccc(O)c1`, the Potency result was “inactive”.

Regarding `CC1=NN(c2ccccc2)C(=O)C1`, the Potency result was “inactive”.

Turning to `CC(=O)CCC(C)C`, the Potency entry was “inactive”.

For `CC(=O)/C=C/C1=C(C)CCCC1(C)C`, the Potency result is “inactive”.

For the molecule `CC(C)(C)NCC(O)c1ccc(O)c(CO)c1` (stereo not given), the Potency entry was “inactive”.

`Cc1c(N(C)C)c(=O)n(-c2ccccc2)n1C`: the Potency entry was “inactive”.

Turning to `CC(=O)OC/C=C(C)/C=C/C=C(C)/C=C/C1=C(C)CCCC1(C)C`, the Potency entry was “inactive”.

Consider `Cc1cnc(NC(=O)C2=C(O)c3ccccc3S(=O)(=O)N2C)s1`, for which the Potency entry was “inactive”.

In the case of `C[C@]12C=CC(=O)C=C1CC[C@@H]1[C@@H]2C(=O)C[C@@]2(C)[C@H]1CC[C@]2(O)C(=O)CO`, the Potency entry was “inactive”.

For the molecule `CN(C)C=O`, the Potency entry was “inactive”.

As for `Cc1cccc2ccccc12`, the Potency entry was “inactive”.

Turning to `C[C@]12C[C@H](O)[C@H]3[C@@H](CCC4=CC(=O)CC[C@@]43C)[C@@H]1CC[C@@H]2C(=O)CO`, the Potency entry is “inactive”.

Take `CC(C)Cc1ccc(C(C)C(=O)O)cc1` (stereo not given): the Potency result is “inactive”.

On to `Cc1ccc(O)c(-n2nc3ccccc3n2)c1`, for which the Potency result is “inactive”.

With `CC(C)(C)CC(C)(C)c1ccc(O)c(-n2nc3ccccc3n2)c1`, the Potency entry is “inactive”.

As for `C=C(C)OC(C)=O`, the Potency entry is “inactive”.

`OCCCc1ccccc1`: the Potency result is “inactive”.

In the case of `C=CCOC(=O)CC(C)C`, the Potency entry was “inactive”.

Tested on in the next test: not listed separately
In words: qHTS assay to identify small molecule phospholipidosis (PLD) inducers (AID 1259344; active = well fitted curve in the direction sought with a large enough effect; an effect the other way counts as inactive or inconclusive). As to conditions: HepG2 phospholipidosis, LipidTOX Red imaging, 24 h; series mostly up to 38.3 µM. The method, boiled down: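 HepG2 cells on collagen I, attached 4 h at 37 C, were co-treated with compound and LipidTOX Red dye for 24 h at 37 C, then fixed with paraformaldehyde plus Hoechst 33342 and imaged by high-content microscopy for phospholipid accumulation.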
Turning to `N[C@@H](Cc1c[nH]c2ccc(O)cc12)C(=O)O`, the Potency result is “inactive”.

As for `CCCCCCCCCCCCCCCCCC(=O)OCC(O)CO` (stereo not given), the Potency entry was “inactive”.

Regarding `C/C=C/c1ccc(O)c(OC)c1`, the Potency entry was “inactive”.

Turning to `CCN1CCCC1=O`, the Potency entry was “inactive”.

`O=C(O)CCCCC1CCSS1` (stereo not given): the Potency result is “inactive”.

Take `COC1=CC(=O)C[C@@H](C)[C@]12Oc1c(Cl)c(OC)cc(OC)c1C2=O`: the Potency entry is “inactive”.

Take `NC(N)=NC(N)=NCCc1ccccc1`: the Potency entry is “inactive”.

For the molecule `COC(=O)c1ccc(O)cc1`, the Potency result was “inactive”.

With `Oc1cccc(O)c1`, the Potency result was “inactive”.

Consider `CC1=NN(c2ccccc2)C(=O)C1`, for which the Potency result was “inactive”.

With `CC(C)(C)NCC(O)c1ccc(O)c(CO)c1` (stereo not given), the Potency result was “inactive”.

For the molecule `Cc1c(N(C)C)c(=O)n(-c2ccccc2)n1C`, the Potency result is “inactive”.

`CC(=O)OC/C=C(C)/C=C/C=C(C)/C=C/C1=C(C)CCCC1(C)C`: the Potency result is “inactive”.

As to `Cc1cnc(NC(=O)C2=C(O)c3ccccc3S(=O)(=O)N2C)s1`, the Potency result was “inactive”.

For the molecule `C[C@]12C=CC(=O)C=C1CC[C@@H]1[C@@H]2C(=O)C[C@@]2(C)[C@H]1CC[C@]2(O)C(=O)CO`, the Potency result was “inactive”.

In the case of `C[C@]12C[C@H](O)[C@H]3[C@@H](CCC4=CC(=O)CC[C@@]43C)[C@@H]1CC[C@@H]2C(=O)CO`, the Potency entry is “inactive”.

`CC(C)Cc1ccc(C(C)C(=O)O)cc1` (stereo not given): the Potency result is “inactive”.

Regarding `Cc1ccc(O)c(-n2nc3ccccc3n2)c1`, the Potency result is “inactive”.

Turning to `CC(C)(C)CC(C)(C)c1ccc(O)c(-n2nc3ccccc3n2)c1`, the Potency result is “inactive”.

`OCCCc1ccccc1`: the Potency entry was “inactive”.

Tested on in the next test: not listed separately
As to the kind of experiment: qHTS assay to identify small molecule HDAC inhibitors (AID 1259364). Note: nearly all actives have a fitted effect of over 45% in size. Note: potency is the fitted concentration of half-maximal effect. The settings on record: HCT-116 HDAC-Glo I/II luminescence, 2 h; series mostly up to 92.4 µM. The method, boiled down: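 Luminescence from a cell-permeant luminogenic class I/II HDAC substrate reports endogenous deacetylase activity in intact HCT-116 cells treated with compounds for 2 h.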
Regarding `N[C@@H](Cc1c[nH]c2ccc(O)cc12)C(=O)O`, the Potency entry was “inactive”.

As to `COC(=O)C1CCC(C(=O)OC)CC1` (stereo not given), the Potency result is “inactive”.

Regarding `CCCCCCCCCCCCCCCCCC(=O)OCC(O)CO` (stereo not given), the Potency entry was “inactive”.

As to `C/C=C/c1ccc(O)c(OC)c1`, the Potency entry was “inactive”.

On to `COC(=O)c1ccc(C=O)cc1`, for which the Potency entry was “inactive”.

For the molecule `CCCCOC(=O)CCCCCCCCC(=O)OCCCC`, the Potency entry is “inactive”.

With `O=C(O)CN(CC(=O)O)CC(=O)O`, the Potency entry is “inactive”.

For the molecule `CCN1CCCC1=O`, the Potency entry was “inactive”.

In the case of `O=C(O)CCCCC1CCSS1` (stereo not given), the Potency entry was “inactive”.

Regarding `COC1=CC(=O)C[C@@H](C)[C@]12Oc1c(Cl)c(OC)cc(OC)c1C2=O`, the Potency entry is “inactive”.

Regarding `NC(N)=NC(N)=NCCc1ccccc1`, the Potency entry was “inactive”.

For `COC(=O)c1ccc(O)cc1`, the Potency result was “inactive”.

Turning to `Oc1cccc(O)c1`, the Potency entry is “inactive”.

Regarding `CC1=NN(c2ccccc2)C(=O)C1`, the Potency result is “inactive”.

For `CC(=O)CCC(C)C`, the Potency entry is “inactive”.

For `CC(=O)/C=C/C1=C(C)CCCC1(C)C`, the Potency result was “inactive”.

On to `CC(C)(C)NCC(O)c1ccc(O)c(CO)c1` (stereo not given), for which the Potency entry is “inactive”.

For `Cc1c(N(C)C)c(=O)n(-c2ccccc2)n1C`, the Potency entry was “inactive”.

In the case of `CC(=O)OC/C=C(C)/C=C/C=C(C)/C=C/C1=C(C)CCCC1(C)C`, the Potency entry was “inactive”.

In the case of `Cc1cnc(NC(=O)C2=C(O)c3ccccc3S(=O)(=O)N2C)s1`, the Potency entry was “inactive”.

With `C[C@]12C=CC(=O)C=C1CC[C@@H]1[C@@H]2C(=O)C[C@@]2(C)[C@H]1CC[C@]2(O)C(=O)CO`, the Potency result is “inactive”.

For `CN(C)C=O`, the Potency entry was “inactive”.

Turning to `Cc1cccc2ccccc12`, the Potency result is “inactive”.

Take `C[C@]12C[C@H](O)[C@H]3[C@@H](CCC4=CC(=O)CC[C@@]43C)[C@@H]1CC[C@@H]2C(=O)CO`: the Potency result is “inactive”.

For `CC(C)Cc1ccc(C(C)C(=O)O)cc1` (stereo not given), the Potency result was “inactive”.

For `Cc1ccc(O)c(-n2nc3ccccc3n2)c1`, the Potency was 1.08 µM (active) and 2.17 µM (active) and 1.5 µM (active).

For the molecule `CC(C)(C)CC(C)(C)c1ccc(O)c(-n2nc3ccccc3n2)c1`, the Potency entry was “inactive”.

For the molecule `C=C(C)OC(C)=O`, the Potency result was “inactive”.

As for `OCCCc1ccccc1`, the Potency result was “inactive”.

Regarding `C=CCOC(=O)CC(C)C`, the Potency result is “inactive”.
